Compound activity deposited in PubChem BioAssay by National Center for Advancing Translational Sciences (NCATS).
PLK1 PBD inh: blocks phosphopeptide binding to human PLK1 polo-box domain | Plk1 PBD binding of FITC phosphopeptide, fluorescence polarization | Potency, µM, for inactives: max response, negative = inhibition, most hits filed as inhibitors | AID 720504 | P53350 | actives 2.8% (n = 360,000); also: series mostly up to about 57 µM; % is scaled to controls: 0 for no effect and ±100 for the full control effect; nearly all actives have a fitted effect of over 65% in size
JMJD2A Tudor: inhibitors of human JMJD2A Tudor domain. O75164. AlphaScreen JMJD2A-Tudor / H3K4me3 peptide binding. AID 504339. Potency, µM (doses to about 114 µM), inactives show at the highest dose activity change, negative = inhibition, most hits filed as inhibitors. actives 4.4% (n = 390,000); also: % is scaled to controls: 0 for no effect and ±100 for the full control effect; nearly all actives have a fitted effect of over 50% in size
BAZ2B inh: inhibitors of human BAZ2B bromodomain. actives 4.4% (n = 360,000). AlphaScreen BAZ2B-H3K14Ac peptide displacement. Potency, µM (series often up to 114 µM), inactives show at the top dose activity change, negative = inhibition, usual class: inhibitors; also: % is scaled to controls: 0 for no effect and ±100 for the full control effect; nearly all actives have a fitted effect of over 60% in size
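Complex of BAZ2B and biotin-H3K14Ac (50 nM apiece) forms over 30 min at RT, then faces library compounds up to 110 uM for another 30 min; AlphaScreen beads added, 20 min dark incubation, luminescence read.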
Sfp inh: inhibitors of Bacillus subtilis Sfp phosphopantetheinyl transferase; actives 3.5% (n = 310,000); Potency, µM, without a hit: largest response in the series, negative = inhibition, usual class: inhibitors; Biochemical Sfp PPTase activity, qHTS;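 also: the enzyme is Sfp with the accession as filed and its product quenches rhodamine fluorescence; 0% = enzyme reaction without inhibitor and -100% = no enzyme wells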
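Reaction rates are the 30-min fluorescence difference (ex 525, em 598 nm) in wells containing 15 nM Sfp, 5 uM rhodamine-CoA and 12.5 uM BHQ-2-YbbR at pH 7.6 with 10 mM MgCl2.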
HP1b binding inh: HP1-beta chromodomain-methylated histone interaction inhibition; P83916; Potency, µM (doses to about 114 µM), inactives show at the highest dose activity change, negative = inhibition, most hits filed as inhibitors; AlphaScreen HP1-beta / biotin-H3K9me3 peptide binding; actives 0.56% (n = 390,000); also: nearly all actives have a fitted effect of over 70% in size
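Compound inhibition of the preformed complex between 50 nM HP1-beta and 50 nM biotinylated H3K9me3 peptide was read by AlphaScreen. Buffer was PBS pH 7.4 with 0.01% Tween-20. Incubations ran 30 min at room temperature, with 10 ug/mL donor/acceptor beads.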
G9a block: G9a (human) methyltransferase inhibition; Potency, µM (highest dose often 102 µM), without a hit: at the highest dose activity, negative = inhibition, hits mostly inhibitors; G9a H3K9 monomethylation, AlphaScreen, 2 h; actives 8.8% (n = 350,000); also: % is scaled to controls: 0 for no effect and ±100 for the full control effect; nearly all actives have a fitted effect of over 75% in size
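G9a (20 nM) preincubated 15 min RT with compounds, then 500 nM biotinylated H3K9 peptide and 20 uM SAM added; 2 h RT reaction. Monomethyl-H3K9 product detected by AlphaScreen with anti-H3K9me1 antibody, streptavidin donor and anti-rabbit IgG acceptor beads.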
Numbers without * were called inactive; ? = inconclusive; / = no result shown; [ ] = dose if it differs, or a comment. Shown are actives, neighbours in structure and some others; about 12% of the full set was active somewhere. Calls follow the shape of the dose curve; as a rule, active = well fitted curve in the direction sought with a large enough effect; inconclusive = small, poorly fitted or top-dose-only effect, or another doubt; inactive = no such curve, though single readings can be large; an effect the other way counts as inactive or inconclusive. Potency is read from the fitted curve at half-maximal effect.

SMILES | PLK1 PBD inh | JMJD2A Tudor | BAZ2B inh | Sfp inh | HP1b binding inh | G9a block
CCOC(=O)N1CCC(N2CCN(S(=O)(=O)CC)CC2)CC1 | 0% | 4.5µM* | -31% | -22% | ? | ?
Cc1c(/C=N\NC(=O)c2ccc([N+](=O)[O-])cc2)cnn1C | 6% | -11% | 9% | 23% | 28% | 12%[59 µM]
COc1ccccc1-c1nnc(SCC(=O)Nc2oc(C)c3c(C)n[nH]c(=O)c23)n1C | -13% | -3% | -2% | / | 41% | 5µM*
Cc1cc(=O)[nH]c(-n2[nH]c(C)cc2=O)n1 | -5% | 45µM* | 11µM* | 22µM* | 48% | -40%[0.0925 µM]
O=C(C[n+]1cc(Br)cc2ccccc21)c1ccccc1 | -18% | ? | ? | -7% | 8% | 45µM*
COc1ccc(N2CCN(C(=O)c3ccc(Cl)c(S(=O)(=O)N4CCCC4)c3)CC2)cc1 | -7% | ? | 71µM* | 5% | -1% | 40µM*
O=C(CCc1nc2ccccc2s1)OCC(=O)c1ccc[nH]1 | 9% | -3% | -17% | 22% | 17% | -29%
COc1ccc(C2/C(=C(/O)c3ccccc3)C(=O)C(=O)N2CC(C)O)c(OC)c1 (stereo not given) | -14% | 18µM* | -25% | -4% | 11% | ?
COc1cccc(CNC(=O)N2CCc3c(sc4c3CCCC4)C2c2ccc(F)cc2)c1 (stereo not given) | / | -19% | -23% | / | -3% | -5%[59 µM]
CCN(c1ccc(C)cc1)S(=O)(=O)c1nnc(NC(=O)C2CCCCC2)s1 | / | 17% | 18% | / | 111% | 34%[59 µM]
CCOc1ccccc1NC(=O)Cn1c(=O)n(-c2ccc(C)cc2)c(=O)c2c1cnn2C | / | -10% | 0% | / | 32% | -5%[59 µM]
Cc1ccc(C(=O)Nc2ccccc2C(=O)O)cc1NC(=O)COc1c(C)cccc1C | -14% | -7% | 79µM* | -2% | 31% | 25%[12.7 µM]
CC(C)(C)c1ccc(S(=O)(=O)NCc2ccc3c(c2)CCN3C(=O)c2ccccc2)cc1 | / | -19% | 0% | / | 16%[57 µM] | -4%[59 µM]
CCn1c(C(C)NC(=O)c2ccc(Cl)cc2)n[nH]c1=S (stereo not given) | -9% | 10µM* | -18% | ? | -9% | ?
COc1ccc(CN2CCN(CCCc3ccccc3)CC2)c(OC)c1 | / | / | 32µM* | -23% | / | 4µM*
CCN1C(=S)SC(=O)C1=C1C=C(C)N(Cc2ccco2)C(C)=C1 | 1% | -34% | ? | 14µM* | -44% | ?
O=C(COC(=O)c1ccc(O)cc1O)Nc1ccc2ccccc2c1 | -3% | -22% | 8% | / | 20% | 17%[12.7 µM]
CCN(CC)c1cc(NCCO)c([N+](=O)[O-])c2nonc12 | -2% | -14% | -11% | -5% | 28% | /
CCOc1c(Cl)cc(Cl)cc1CNCCNCCO | -8% | ? | -33% | -2% | 21% | 50µM*
COc1c(/C=N/Nc2ccc([N+](=O)[O-])cc2[N+](=O)[O-])c(C)nn1-c1ccccc1 | -3% | -27% | -22% | 8% | -2% | 81%[59 µM]
CC(=O)Nc1ccc(S(=O)(=O)Nc2nc3ccccc3nc2Nc2ccc3ccccc3c2)cc1 | 24µM* | -10% | -5% | 5% | 34% | ?
Cc1cc(C(=O)CN2CCCCC2)c(C)n1-c1ccc(F)cc1 | -8% | -29% | ? | 7% | -14% | -13%[59 µM]
CC(C)OCCCn1c(=O)c2ccccc2n2c(-c3ccc(F)c(F)c3)nnc12 | / | ? | 50µM* | / | -25% | ?
CCNC(=S)/N=C(/Nc1ccccc1)Nc1nc(C)cc(C)n1 | 0% | -24% | ? | 4.5µM* | 2% | /
CC(=O)COC(=O)c1ccc2noc(-c3ccccc3)c2c1 | -1% | -32% | 50µM* | 2% | 8% | -5%
SMILES | PLK1 PBD inh | JMJD2A Tudor | BAZ2B inh | Sfp inh | HP1b binding inh | G9a block
O=C(COc1ccccc1)Nc1ccc(S(=O)(=O)N2CCCC2)cc1 | -5% | -1% | 0% | -3% | 32% | 50µM*
O=C(O)c1ccc2c(c1)S(=O)(=O)c1ccccc1C2=O | -4% | -18% | -32% | 1% | 39% | 45µM*
CC(=O)c1ccc(NC(=O)C[n+]2ccc(N(C)C)cc2)cc1 | -13% | -7% | 2% | 19% | 18% | 13%
COc1ccc(S(=O)(=O)N2CCN(CC(=O)Nc3ccc(C)c(F)c3)CC2)cc1 | -7% | -20% | 5% | -25% | 16% | 45µM*
CCn1c(=O)c([N+](=O)[O-])c(NCC2CCCO2)c2ccccc21 (stereo not given) | -11% | -15% | -2% | 20% | 13% | 2%
Cc1c(C)n(C)c2ccc(C(=O)NCCCN3CCCCC3C)cc12 (stereo not given) | -12% | ? | ? | -6% | 33% | -8%
COc1ccc(-n2c3c(cc(C(=O)NNc4ccccc4C)c2=O)C(=O)CC(C)(C)C3)cc1 | -3% | -11% | / | 4% | 8% | 50µM*
CC(=O)c1nnn(-c2cccc([N+](=O)[O-])c2)c1C | -6% | 7% | -17% | 8% | 43% | ?
O=C(NNc1nc(-c2ccc(F)cc2)cs1)c1ccccc1 | ? | -19% | -17% | 50µM* | ? | 22µM*
CCCCCn1c(N)c(-c2nc3ccccc3o2)c2c([N+](=O)[O-])nn(CC)c(=O)c21 | -13% | ? | ? | 10% | ? | -35%[59 µM]
CN(C)S(=O)(=O)n1cc(/C=C(\NC(=O)c2ccccc2Cl)C(=O)N2CCOCC2)c2ccccc21 | -1% | 10% | -2% | 19% | 47% | 23%
c1ccc(-c2cn(-c3ccccc3)c3ncnc(N4CCCCC4)c23)cc1 | 1% | -26% | -13% | -13% | 16% | ?
COc1ccc(CCNC(=O)c2ccc3c(c2)c(C)c(C)n3Cc2ccc(F)cc2)c(OC)c1OC | / | ? | -26% | / | -3% | -45%[59 µM]
COc1ccc(N2CCN(CC(=O)Nc3ccccc3C(=O)NCc3ccccc3)CC2)cc1 | -3% | 56µM* | 45µM* | / | ? | ?
COc1ccc(C(=O)CSc2nccn2C)cc1 | -16% | -12% | -30% | 56µM* | 4% | 50µM*
Cc1cc(=O)[nH]c(N=N/C(=N/Nc2ccc(O)cc2)c2ccccc2)n1 | -18% | 56µM* | 10µM* | 10% | ? | 0.56µM*
